# According to the supplement of paper PMC8975748:
# Where a name gives a salt, the structure may show the parent alone.
# Test system: Saccharomyces cerevisiae BY4741 SeMeCo community
# Experiment: z-score of subpopulation abundance vs DMSO median, subpopulation auxotrophic for U; higher = larger share of this subpopulation than in DMSO controls
# Details: 10 µM; 24 h; SM minimal medium; subpopulation (auxotrophy): U
# How it was run: (§1)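 A community of Saccharomyces cerevisiae BY4741 was built from four plasmids that each restored one auxotrophy and encoded a distinct fluorescent protein. Pre-grown overnight to OD600 1.0 and diluted to 0.3, it was dispensed at 70 µl into 384-well plates acoustically predosed with library drugs for a final 10 µM, and grown 24 h in minimal SM medium. Cells were then paraformaldehyde-fixed and imaged by automated confocal microscopy. Thresholds and autofluorescence correction came from single-auxotroph fluorescent strains, and each subpopulation's abundance was scored as a z-score relative to the vehicle-well median.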
row,SMILES,z-score of subpopulation abundance
1,COC(=O)C1=C(C)NC(C)=C(C(=O)OC(C)(C)CN(C)CCC(c2ccccc2)c2ccccc2)C1c1cccc([N+](=O)[O-])c1 (stereo not given) [Lercanidipine hydrochloride],-1.5
2,O=c1[nH]c2ccccc2n1CCN1CCN(c2cccc(C(F)(F)F)c2)CC1 [Flibanserin],0.4
3,NC1CCN(c2nc3c(cc2F)c(=O)c(C(=O)O)cn3-c2ccc(F)cc2F)C1 (stereo not given) [Tosufloxacin p-Toluenesulfonate Hydrate],-0.39
4,CC1(C)S[C@@H]2[C@H](NC(=O)[C@H](NC(=O)N3CCNC3=O)c3ccccc3)C(=O)N2[C@H]1C(=O)O [Azlocillin sodium salt],-1.51
5,CCN(CC)CCOC(=O)c1ccc(N)cc1Cl [Chloroprocaine HCl],0.25

# Test system: Saccharomyces cerevisiae BY4741 SeMeCo community
# Experiment: z-score of subpopulation abundance vs DMSO median, subpopulation auxotrophic for H; higher = larger share of this subpopulation than in DMSO controls
# Details: 10 µM; 24 h; SM minimal medium; subpopulation (auxotrophy): H
# How it was run: as §1
row,SMILES,z-score of subpopulation abundance
1,CC[C@H]1OC(=O)[C@H](C)[C@@H](O[C@H]2C[C@@](C)(OC)[C@@H](O)[C@H](C)O2)[C@H](C)[C@@H](O[C@@H]2O[C@H](C)C[C@H](N(C)C)[C@H]2O)[C@](C)(O)C[C@@H](C)/C(=N\OCOCCOC)[C@H](C)[C@@H](O)[C@]1(C)O [Roxithromycin],0.59
2,CC(C(=O)O)c1cccc(C(=O)c2ccccc2)c1 (stereo not given) [Ketoprofen],0.99
3,C#C[C@]1(O)CC[C@H]2[C@@H]3CCC4=Cc5oncc5C[C@]4(C)[C@H]3CC[C@@]21C [Danazol],-0.48
4,Cc1c(OCC(F)(F)F)ccnc1C[S+]([O-])c1nc2ccccc2[nH]1 (stereo not given) [Lansoprazole],1.84
5,CC(C(O)c1ccc(O)cc1)N1CCC(Cc2ccccc2)CC1 (stereo not given) [Ifenprodil Tartrate],-0.73
6,CC(=O)OCC[N+](C)(C)C [Acetylcholine iodide],-0.21
7,CC(=O)N1CCN(c2ccc(OCC3COC(Cn4ccnc4)(c4ccc(Cl)cc4Cl)O3)cc2)CC1 (stereo not given) [Ketoconazole],0.08
8,CN1C2CCCC1CC(NC(=O)c1nn(C)c3ccccc13)C2 (stereo not given) [Granisetron HCl],1.08
9,NC(=O)OCC(COC(N)=O)c1ccccc1 [Felbamate],-0.6
10,CCCN(CCC)CCc1cccc2c1CC(=O)N2 [Ropinirole HCl],-0.16
11,CC(=O)NO [Acetohydroxamic acid],0.14
12,COc1ccc2c3c1O[C@H]1C[C@@H](O)C=C[C@@]31CCN(C)C2 [Galanthamine HBr],0.1
13,CCN(CC)CC#CCOC(=O)C(O)(c1ccccc1)C1CCCCC1 (stereo not given) [Oxybutynin chloride],-0.41
14,O=C1CC2(CCCC2)CC(=O)N1CCCCN1CCN(c2ncccn2)CC1 [Buspirone HCl],-0.72
15,Cc1cccc(N(C)C(=S)Oc2ccc3ccccc3c2)c1 [Tolnaftate],-1.13
16,CC(C)Cc1ccc(C(C)C(=O)O)cc1 (stereo not given) [Ibuprofen Lysine],-0.2
17,O=C(Nc1cc(Cl)cc(Cl)c1O)c1c(O)c(Cl)cc(Cl)c1Cl [Oxyclozanide],-2.53
18,CN1CCN(CC(=O)N2c3ccccc3C(=O)Nc3cccnc32)CC1 [Pirenzepine dihydrochloride],0.01
19,O=C(O)CCc1nc(-c2ccccc2)c(-c2ccccc2)o1 [Oxaprozin],-0.36
20,CN1CCC(=C2c3ccccc3C=Cc3ccccc32)CC1 [Cyproheptadine hydrochloride],-0.32
21,CC(Cc1ccc(O)c(O)c1)C(C)Cc1ccc(O)c(O)c1 (stereo not given) [Nordihydroguaiaretic acid (NDGA)],-1.01
22,CCOc1cc(N)c(Cl)cc1C(=O)NCC1CN(Cc2ccc(F)cc2)CCO1 (stereo not given) [Mosapride],0.06
23,C/C(=C\C(=O)OCCCCCCCCC(=O)O)C[C@@H]1OC[C@H](C[C@@H]2O[C@H]2[C@@H](C)[C@H](C)O)[C@@H](O)[C@H]1O [Mupirocin calcium],0.77
24,Cc1cc(C)nc(NS(=O)(=O)c2ccc(N)cc2)n1 [Sulfamethazine Sodium Salt],0.36
25,O=C1[C@H]2CCCC[C@H]2C(=O)N1CCCCN1CCN(c2nsc3ccccc23)CC1 [Perospirone hydrochloride],-0.14
26,CC1=C(C(=O)OCCN(Cc2ccccc2)c2ccccc2)C(c2cccc([N+](=O)[O-])c2)C(P2(=O)OCC(C)(C)CO2)=C(C)N1 (stereo not given) [Efonidipine],1.79
27,CS(=O)(=O)c1ccc([C@@H](O)[C@@H](CF)NC(=O)C(Cl)Cl)cc1 [Florfenicol],-0.98
28,COC(=O)C1=C(C)NC(C)=C(C(=O)OC(C)(C)CN(C)CCC(c2ccccc2)c2ccccc2)C1c1cccc([N+](=O)[O-])c1 (stereo not given) [Lercanidipine hydrochloride],2.45
29,O=c1[nH]c2ccccc2n1CCN1CCN(c2cccc(C(F)(F)F)c2)CC1 [Flibanserin],-0.96
30,NC1CCN(c2nc3c(cc2F)c(=O)c(C(=O)O)cn3-c2ccc(F)cc2F)C1 (stereo not given) [Tosufloxacin p-Toluenesulfonate Hydrate],0.41
